Results taken from PubChem BioAssay AID488969 (Vanderbilt High Throughput Screening Facility, 2010).
Over roughly 110,000 compounds, “z-score” has its median near -0.1; the highest 2% begin near 2. Only a selection was taken, and the highest values are over-represented in it overall. Active and inactive are the calls of the source.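 How the source made its calls: active means z-score in the third read window above 3 or below -3; inactive means the rest.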

What follows are compounds tested against Metabotropic glutamate receptor 8 (Rattus norvegicus) (UniProt P70579) (assay: rat mGluR8 modulators via GIRK flux, primary screen, cell-based, thallium flux, HTS (AID 488969)). Settings: HEK293 rat mGluR8, GIRK (G protein-gated inwardly rectifying potassium channel) thallium flux, FluoZin2; at 10 µM; stronger effect = higher value; submaximal glutamate (EC20) added with thallium.
Chain of Metabotropic glutamate receptor 8 (Rattus norvegicus) (P70579 whole entry, looked up): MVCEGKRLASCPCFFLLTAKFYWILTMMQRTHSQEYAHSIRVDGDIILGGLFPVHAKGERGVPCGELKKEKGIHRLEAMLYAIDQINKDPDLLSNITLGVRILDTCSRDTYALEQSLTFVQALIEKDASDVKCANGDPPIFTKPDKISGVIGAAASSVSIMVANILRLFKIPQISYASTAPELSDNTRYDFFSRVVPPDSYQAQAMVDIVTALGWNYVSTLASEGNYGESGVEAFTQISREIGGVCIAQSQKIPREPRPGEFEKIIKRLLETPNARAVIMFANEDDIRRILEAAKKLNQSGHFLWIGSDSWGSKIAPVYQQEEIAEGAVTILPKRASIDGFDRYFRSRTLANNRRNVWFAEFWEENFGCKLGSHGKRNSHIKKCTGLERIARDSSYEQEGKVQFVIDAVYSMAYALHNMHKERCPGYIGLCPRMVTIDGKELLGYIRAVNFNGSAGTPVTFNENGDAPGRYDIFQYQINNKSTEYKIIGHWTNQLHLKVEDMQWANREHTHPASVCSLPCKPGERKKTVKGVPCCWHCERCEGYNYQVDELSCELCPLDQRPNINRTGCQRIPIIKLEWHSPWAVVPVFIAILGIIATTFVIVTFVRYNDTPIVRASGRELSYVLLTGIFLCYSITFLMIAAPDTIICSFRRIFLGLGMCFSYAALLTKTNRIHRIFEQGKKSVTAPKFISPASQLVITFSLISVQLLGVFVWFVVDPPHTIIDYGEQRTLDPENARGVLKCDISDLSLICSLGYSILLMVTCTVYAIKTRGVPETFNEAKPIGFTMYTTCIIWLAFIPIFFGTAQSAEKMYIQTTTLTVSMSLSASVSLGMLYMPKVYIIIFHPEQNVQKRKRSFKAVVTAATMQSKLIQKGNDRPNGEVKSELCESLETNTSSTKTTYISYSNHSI

Structure (SMILES) | z-score
CCOc1cc(CNCCc2ccc(S(N)(=O)=O)cc2)ccc1OCC(=O)NC1CCCCC1 | 0.417
COCCN=C1Sc2nc3c(C)cccc3cc2CN1Cc1ccco1 | 0.0241
C=CCNC(=O)C1CC(=O)N(c2ccc(OCC(=O)Nc3ccccc3)cc2)C1 (stereo unspecified) | 4.85 (active)
Cc1ccc(NS(=O)(=O)c2ccc3c(c2)C(=O)c2ccccc2C3=O)c(C)c1 | -0.0521
O=C(CSc1ccc2ccccc2c1)NCc1cccs1 | 0.0417
COc1ccccc1OCCCCCc1c(C)n[nH]c1C | -0.151
CC(C)=CC[N+]1(C)CCCCC1 | 1.14
COC(=O)CSc1n[nH]c(-c2ccncc2)n1 | 0.0349
O=C(CC12CC3CC(CC(C3)C1)C2)NCC(=O)N1CCCC1 | 0.463
CCOC(=O)CC1=CSC2=NS(=O)(=O)CCN12 | -0.784
CC(=O)CN1Cc2ccccc2/C1=N\C(=O)Nc1ccccc1 | 3.19 (active)
Oc1[nH]c2ccccc2c1N=NC(=S)NCCc1ccccc1 | 3.06 (active)
COc1ccc(NC(=O)CCCn2c(=S)[nH]c3ccccc3c2=O)cc1 | -0.514
O=C(NC(=S)NCCc1ccccc1)c1ccco1 | 13 (active)
O=c1c2oc3ccccc3c2[nH]c(=S)n1-c1ccccc1 | 0.645
Cc1ccc2c(Cl)cc(Cl)c(OCC(=O)Nc3cccc(S(=O)(=O)N(C)C)c3)c2n1 | 0.415
O=C1C(=O)N(CNc2cccnc2)c2ccccc21 | -0.21
COc1ccc(-n2cc(-c3ccccc3)[nH]c2=S)cc1 | 11.4 (active)
Cc1cccc2c(=O)cc(C)n(CC(=O)N3CCCCC3)c12 | 3.39 (active)

Structure (SMILES) | z-score
O=S(=O)(Nc1ccc2nc(C(F)(F)F)[nH]c2c1)c1ccccc1 | 4.74 (active)
COc1cccc(/C=N/NC(=O)c2nc(-c3ccccc3)cc(-c3ccccc3)n2)c1 | -0.286
CCOC(=O)c1c(-c2cccs2)csc1NC(=O)CNCCN1CCOCC1 | -0.205
CC(C)[C@H](NC(=O)c1ccccc1)C(=O)OCC(=O)N1CCCc2ccccc21 | 0.0154
O=C(Cc1ccccc1)N/N=C/c1ccc(OC(=O)/C=C\c2ccco2)cc1 | -0.0554
CN(C(=O)c1ccc(C(=O)N(C)C2CCCCC2)cc1)C1CCCCC1 | 0.244
CCOC(=O)c1c(CN2CCN(CCO)CC2)n(C)c2cc(Br)c(OC)cc12 | 0.864
CC(=O)NC1(C(F)(F)F)NC(=O)N(C2CCCCC2)C1=O (stereo unspecified) | -0.137
NC(=O)N1CCN(C(=O)c2ccco2)CC1 | 0.536
Cc1ccc(NC(=S)N2CCOCC2)cc1 | -0.0267
O=C(Nc1ccc(CN2CCOCC2)cc1)c1cc2ccccn2n1 | 4.59 (active)
Cc1nn(-c2ccccc2)c(N2CCCC2)c1/C=N/NC(=S)Nc1ccccc1F | 2.42
COc1ccc(OC)c(-c2c[n+](=O)c3c(n2[O-])CCCC3)c1 | 0.0184
C/C(=N\NC(=O)c1ccc(Cl)c(Cl)c1)c1cccc(NC(=O)C(C)C)c1 | 0.0284
Cc1nc2ccc(S(=O)(=O)NC(C(=O)NCc3ccc4c(c3)OCO4)C(C)C)cc2s1 (stereo unspecified) | -0.0773
O=c1c2cc(Br)ccc2nc(-c2cccc(C(F)(F)F)c2)n1O | 10.5 (active)
Cc1ccc2nc3sc(C(=O)N4CCCc5ccccc54)c(N)c3cc2c1 | 0.484
CC(=O)OC1COC(n2ccc3cc([N+](=O)[O-])ccc32)C(OC(C)=O)C1OC(C)=O (stereo unspecified) | 0.0746
O=C(NC(=S)N1CCCCCC1)C1CC1 | 0.000532

Structure (SMILES) | z-score
CC1(C)Cc2nc3[nH]c(=S)n(-c4ccccc4)c(=O)c3cc2CO1 | -0.126
CCC(C)c1ccc(NC(=S)Nc2ccc(OC)cc2)cc1 (stereo unspecified) | 0.436
CCSc1nc2ccccc2c(=O)n1OCC(=O)OC | -0.148
CCOc1ccc2nc(NC(=S)N(C)C)sc2c1 | -0.436
c1ccc(-c2oc3ncnc(NCCCn4ccnc4)c3c2-c2ccccc2)cc1 | 0.609
COc1ccc(Nc2ncnc3c2cnn3Cc2ccccc2)cc1OC | -0.181
CCCCn1nnc(NC(=O)COc2ccc(Cl)c(C)c2)n1 | 0.0561
COc1ccc(C(=O)N2CCC(C(=O)c3ccc(F)cc3)CC2)cc1 | -1.67
O=C(Cn1cnc2c(nnn2Cc2ccc(F)cc2)c1=O)N1CCCCC1 | 0.251
Cn1c(=O)oc2cc(S(=O)(=O)N3CCC(C(=O)NCc4cccs4)CC3)ccc21 | 0.158
CCNc1nnc(-c2ccc(C)cc2)o1 | 2.74
Cc1nn(Cc2ccccc2)c(C)c1NC(=O)CCC(=O)O | -0.119
Cc1c(NC(=O)C2C3C=CC(C3)C2C(=O)O)c(=O)n(-c2ccccc2)n1C (stereo unspecified) | 0.15
Cc1cc(NCCN2CCOCC2)n2nc(C)c(-c3ccc(Cl)cc3)c2n1 | -0.362
CCN(c1ccccc1)S(=O)(=O)c1ccc(C(=O)Oc2ccc(C(C)=O)cc2)cc1 | -0.819
CCc1nnc(NC(=O)C2COc3ccccc3O2)s1 (stereo unspecified) | 0.0066
CCOC(=O)C(C)(C)Sc1nc2c(cnn2-c2ccc(Cl)cc2)c(=O)[nH]1 | -0.781
CCOC(=O)c1csc(NC(=O)CSc2nnnn2-c2ccc(OC)cc2)n1 | 0.0329
